# Data published in ChEMBL document CHEMBL1201862, “PubChem BioAssay data set” (2004).
# Out of some 57,000 sequences screened, about 2,500 (4.4%) were called active. Cut-off read from the data, not from the text of the source: active = GI50 up to about 1.1 µM and inactive = higher. Only a sample is shown. Measured potencies and affinities stand elsewhere.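 48-hour exposure; five concentrations; linearly interpolated endpoints. At the GI50, growth is halved.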
# Test system: UACC-257
# Experiment: NCI tumour cell line growth inhibition, 48 h
row,Substance,GI50 [µM]
1,"[Bis(aminomethyl)dimethylsilane]dichloroplatinum (II), CHEMBL2146201",45.7
2,"[Bis(aminomethyl)ethylmethylsilane]tetrachloroplatinum(IV), CHEMBL2146192",3.3
3,"[Bis(aminomethyl)tetramethylenesilane]dichloropaltinum(II), CHEMBL2146205",59.7
4,"[Bis(aminomethyl)dimethylsilane]tetrachloroplatinum(IV), CHEMBL2146190",15.1
5,"CISPLATIN, CHEMBL11359",4.09
6,"[Bis(aminomethyl)pentamethylenesilane]dichloropaltinum(II), CHEMBL2146202",6.81
7,"cis-Bis[[(trimethylsilyl)methyl]amino]tetrachloroplatinum(IV), CHEMBL2146191",5.31
8,"[Bis(aminomethyl)pentamethylenesilane]tetrachloropaltinum(IV), CHEMBL2146204",7.19
9,"mu-(1,7-nanodiamine-N,N')bis-(cis-aminedichloroplatimum (II)), CHEMBL2146215",20.1
10,"[Bis(aminomethyl)diethylsilane]tetrachloroplatinum(IV), CHEMBL2146203",4.79
11,"[Bis(aminomethyl)tetramethylenesilane]tetrachloropaltinum(IV), CHEMBL2146189",16.4
